Data reported in PubChem BioAssay AID2081 (NMMLSC, 2009).
The source made the active and inactive calls. How the calls were made is not given here.

Molecular target: Bcl-2-like protein 2 (Homo sapiens) (UniProt Q92843)
Assay: inhibitors of Bim binding to Bcl-W, confirmation, biochemical, multiplexed, bead-based flow cytometry, HTS hits (AID 2081)

Sequence of Bcl-2-like protein 2 (Homo sapiens) (Q92843 whole entry, looked up): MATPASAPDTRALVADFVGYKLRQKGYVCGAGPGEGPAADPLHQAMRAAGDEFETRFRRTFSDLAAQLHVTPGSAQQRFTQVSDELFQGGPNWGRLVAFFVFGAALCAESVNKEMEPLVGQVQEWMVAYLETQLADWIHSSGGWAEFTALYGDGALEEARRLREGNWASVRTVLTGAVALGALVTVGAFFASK

Compound	outcome
O=C1NC(=O)C2(Cc3c(nc4ccccn4c3=O)N3CCCCCC32)C(=O)N1Cc1ccccc1 (configuration not stated)	inactive
O=C1NC(=O)C(=Cc2ccc(-c3cc(Cl)ccc3[N+](=O)[O-])o2)C(=O)N1	inactive
